Active and inactive are the calls of the source.

Assay [1] has as its system PRMT1 (protein arginine N-methyltransferase 1). Nature of the assay: PRMT1 binders on small-molecule microarrays, primary screen, biochemical, small-molecule microarray, 635 nm fluorescence (AID 1088).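 Also: binding of Prmt1 protein to compounds spotted on small-molecule microarray slides.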 To be noted: small-molecule microarray binding, higher = more signal.
A short description of assay [2]: yeast growth modulation, basal conditions, primary screen, YJM789 clinical isolate, OD600, 24 h (AID 1089).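 Also: growth of clinical yeast isolate S. cerevisiae YJM 789 seeded 1000 cells per well; test concentration not given here.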 To be noted: S. cerevisiae YJM789 growth, higher = more signal, called active from +8 up or from −8 down.
Assay [3] can be described thus: fission yeast growth modulation, primary screen, strain 972, OD600, 24 h, no modulator (AID 1090).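 Also: basal condition with compound alone and no growth modifier present; test concentration not given here.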 The following applies: S. pombe 972 growth, higher = more signal, called active from +8 up or from −8 down.
Assay [4] is described as follows: S. cerevisiae growth modulation with rapamycin, primary screen, strain BY4716, OD600, 96 h (AID 1091). Also: test concentration not given here. The following applies: higher = more signal, called active from +8 up or from −8 down.
Assay [5] addresses Torsin-1A-interacting protein 2 (Homo sapiens) (UniProt Q8NFQ8). Kind of assay: LULL1 binders on small-molecule microarray, primary screen, cell lysate, human LULL1 lysate, 635/667 nm fluorescence (AID 1092).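 Also: probe is lysate of COS7 cells overexpressing human LULL1; score merges per-feature 667 nm fluorescence with signal-to-noise.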 The following applies: hLULL1 lysate binding, 635 nm fluorescence, higher = more signal.
Assay [6] in a line: E. coli growth modulation, two-sided OD650, primary screen, E. coli filamentation project, strain DRC41, 24 h (AID 1093).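 Also: MC1000 strain lacking acrAB efflux and sulA so SOS filamentation is blocked; test concentration not given here.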 The following applies: OD650, 24 h, higher = more signal, called active from +8 up or from −8 down.
Assay [7] in a line: small-molecule microarray binders of probe aLefty2, primary screen, biochemical, biotinylated probe, 635/667 nm fluorescence (AID 1094).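 Also: score merges spot fluorescence near 667 nm with spot signal-to-noise ratio.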 The following applies: higher = more signal.
Assay [8] concerns Noggin (protein binding on small-molecule microarray). Nature of the assay: Noggin binders on small-molecule microarray, primary screen, biochemical, 635/667 nm fluorescence (AID 1095).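 Also: score merges 667 nm feature fluorescence with signal to noise over triplicate slides.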 To be noted: 635 nm fluorescence, higher = more signal.
Assay [9] addresses Neurogenic locus notch homolog protein 3 (Homo sapiens) (UniProt Q9UM47). Nature of the assay: NOTCH3 binders on small-molecule microarray, primary screen, biochemical, 635/667 nm fluorescence (AID 1096). To be noted: NOTCH3 binding, 635 nm fluorescence, higher = more signal.
Assay [10] is described as follows: small-molecule microarray binders of probe aEGFR, primary screen, biochemical, biotinylated probe, 635/667 nm fluorescence (AID 1097).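 Also: probe is a biotinylated anti-EGFR antibody binding compounds printed on slides; score combines fluorescence near 667 nm and signal to noise of each spot.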 To be noted: higher = more signal.
Assay [11] has as its system Plasmodium falciparum Sir2 (PF13_0152, Sir2A). Nature of the assay: pfSir2 binders on small-molecule microarrays, primary screen, biochemical, small-molecule microarray, 635 nm fluorescence (AID 1098).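 Also: score merges spot fluorescence intensity with its signal-to-noise ratio.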 To be noted: small-molecule microarray binding, fluorescence 635 nm; higher = more signal.
Assay [12] in a line: small-molecule microarray binders of probe aDKK1, primary screen, biochemical, biotinylated probe, 635/667 nm fluorescence (AID 1099).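 Also: score merges 667nm spot fluorescence with signal to noise across triplicate slides; reference of the scale not given here.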 The following applies: higher = more signal.
Assay [13] in a line: small-molecule microarray binders of probe aCHRDL2, primary screen, biochemical, biotinylated probe, 635/667 nm fluorescence (AID 1100). To be noted: higher = more signal.
Assay [14] can be described thus: splicing luciferase reporter signal modulators, primary screen, spliceosome inhibition project, cell-based, HEK293, splice +/- reporter (AID 1101).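 Also: HEK293 cells carrying a splicing-competent luciferase reporter gene; test concentration not given here.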 To be noted: luminescence, 24 h, higher = more signal, called active from +8 up or from −8 down. For orientation: A reporter such as luciferase makes a cellular process visible.
Assay [15] addresses Fibroblast growth factor 10 (Homo sapiens) (UniProt O15520). Nature of the assay: FGF10 binders on small-molecule microarrays, primary screen, biochemical, small-molecule microarray, 635 nm fluorescence (AID 1102). The following applies: FGF10 binding, fluorescence 635 nm, higher = more signal.
For assay [16], the system named is glycogen synthase kinase-3 (GSK3A per assay name; protocol says GSK3B). Nature of the assay: GSK3 binders on small-molecule microarrays, primary screen, biochemical, small-molecule microarray, 635 nm fluorescence, GSK3A (AID 1103). Also: the record names both GSK3A and GSK3B. To be noted: small-molecule microarray binding, fluorescence 635 nm; higher = more signal.
The target in assay [17] is Epidermal growth factor receptor (Homo sapiens) (UniProt P00533). Nature of the assay: EGFR binders on small-molecule microarrays, primary screen, biochemical, small-molecule microarray, 635 nm fluorescence (AID 1104).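 Also: score merges 667 nm emission intensity with spot signal to noise over triplicate slides.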 To be noted: EGFR binding, higher = more signal.
Sequence of Epidermal growth factor receptor (Homo sapiens) (P00533 whole entry, looked up): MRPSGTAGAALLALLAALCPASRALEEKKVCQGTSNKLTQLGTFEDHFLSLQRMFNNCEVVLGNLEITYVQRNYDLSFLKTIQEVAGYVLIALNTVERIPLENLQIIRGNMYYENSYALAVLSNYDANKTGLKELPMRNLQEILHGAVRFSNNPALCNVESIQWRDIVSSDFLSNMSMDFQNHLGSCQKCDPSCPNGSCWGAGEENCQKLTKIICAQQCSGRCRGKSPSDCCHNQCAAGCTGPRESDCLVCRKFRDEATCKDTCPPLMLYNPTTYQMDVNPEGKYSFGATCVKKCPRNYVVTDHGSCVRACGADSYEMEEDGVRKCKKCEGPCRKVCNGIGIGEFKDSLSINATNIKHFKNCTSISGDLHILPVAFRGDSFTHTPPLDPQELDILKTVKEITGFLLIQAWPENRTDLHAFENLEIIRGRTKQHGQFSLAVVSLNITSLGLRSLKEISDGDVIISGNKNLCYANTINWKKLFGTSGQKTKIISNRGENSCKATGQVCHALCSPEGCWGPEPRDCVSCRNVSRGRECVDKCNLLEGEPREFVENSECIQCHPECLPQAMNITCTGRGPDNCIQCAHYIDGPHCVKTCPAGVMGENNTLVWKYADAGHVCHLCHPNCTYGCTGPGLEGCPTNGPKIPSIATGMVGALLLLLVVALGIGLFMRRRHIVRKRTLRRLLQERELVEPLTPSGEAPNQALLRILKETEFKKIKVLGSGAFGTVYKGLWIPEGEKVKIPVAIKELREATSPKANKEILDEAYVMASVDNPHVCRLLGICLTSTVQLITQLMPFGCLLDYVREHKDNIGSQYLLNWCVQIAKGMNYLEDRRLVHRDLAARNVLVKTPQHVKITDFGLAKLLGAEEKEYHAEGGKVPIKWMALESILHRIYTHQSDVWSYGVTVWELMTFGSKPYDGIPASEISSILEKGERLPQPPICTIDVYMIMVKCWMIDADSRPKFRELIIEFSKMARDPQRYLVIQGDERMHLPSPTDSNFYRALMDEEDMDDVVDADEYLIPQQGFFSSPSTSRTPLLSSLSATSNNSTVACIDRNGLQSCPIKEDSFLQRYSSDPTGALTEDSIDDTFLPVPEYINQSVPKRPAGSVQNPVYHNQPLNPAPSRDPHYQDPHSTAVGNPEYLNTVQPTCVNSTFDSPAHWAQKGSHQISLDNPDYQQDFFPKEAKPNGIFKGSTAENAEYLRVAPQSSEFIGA
For assay [18], the target named is Follistatin-related protein 3 (Homo sapiens) (UniProt O95633). Kind of assay: FSTL3 binders on small-molecule microarrays, primary screen, biochemical, small-molecule microarray, 635 nm fluorescence (AID 1105).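 Also: score merges emission near 667 nm and signal to noise per printed spot across three slides.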 The following applies: FSTL3 binding, higher = more signal.
Sequence of Follistatin-related protein 3 (Homo sapiens) (O95633 whole entry, looked up): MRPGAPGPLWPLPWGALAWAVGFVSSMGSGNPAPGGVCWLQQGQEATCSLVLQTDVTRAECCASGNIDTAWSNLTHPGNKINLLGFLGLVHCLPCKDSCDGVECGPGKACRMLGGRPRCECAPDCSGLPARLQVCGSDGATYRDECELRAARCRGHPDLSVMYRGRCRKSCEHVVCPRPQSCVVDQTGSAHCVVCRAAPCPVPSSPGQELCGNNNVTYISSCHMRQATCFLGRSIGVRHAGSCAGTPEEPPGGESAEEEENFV
Assay [19] has as its target Dickkopf-related protein 1 (Homo sapiens) (UniProt O94907). Kind of assay: DKK1 binders on small-molecule microarrays, primary screen, biochemical, small-molecule microarray, 635 nm fluorescence scan (AID 1106).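 Also: score merges emission near 667 nm with signal to noise over three replicate slides.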 The following applies: DKK1 binding, higher = more signal.
For assay [20], the system named is Inhibin beta A chain (activin A). Nature of the assay: INHBA (activin A) binders on microarrays, primary screen, biochemical, small-molecule microarray, 635 nm fluorescence scan (AID 1107).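 Also: mouse activin A protein probed at 4.33 µg/mL on printed slides; score merges bound-protein fluorescence near 667 nm with spot signal-to-noise.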 The following applies: small-molecule microarray binding, higher = more signal.

Sequence of Fibroblast growth factor 10 (Homo sapiens) (O15520 whole entry, looked up): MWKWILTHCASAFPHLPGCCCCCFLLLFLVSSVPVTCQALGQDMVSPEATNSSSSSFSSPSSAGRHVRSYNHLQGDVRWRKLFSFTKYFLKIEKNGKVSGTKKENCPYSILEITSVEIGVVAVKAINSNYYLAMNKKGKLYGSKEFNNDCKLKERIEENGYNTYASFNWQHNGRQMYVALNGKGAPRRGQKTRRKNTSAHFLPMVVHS
Sequence of Neurogenic locus notch homolog protein 3 (Homo sapiens) (Q9UM47 whole entry, looked up): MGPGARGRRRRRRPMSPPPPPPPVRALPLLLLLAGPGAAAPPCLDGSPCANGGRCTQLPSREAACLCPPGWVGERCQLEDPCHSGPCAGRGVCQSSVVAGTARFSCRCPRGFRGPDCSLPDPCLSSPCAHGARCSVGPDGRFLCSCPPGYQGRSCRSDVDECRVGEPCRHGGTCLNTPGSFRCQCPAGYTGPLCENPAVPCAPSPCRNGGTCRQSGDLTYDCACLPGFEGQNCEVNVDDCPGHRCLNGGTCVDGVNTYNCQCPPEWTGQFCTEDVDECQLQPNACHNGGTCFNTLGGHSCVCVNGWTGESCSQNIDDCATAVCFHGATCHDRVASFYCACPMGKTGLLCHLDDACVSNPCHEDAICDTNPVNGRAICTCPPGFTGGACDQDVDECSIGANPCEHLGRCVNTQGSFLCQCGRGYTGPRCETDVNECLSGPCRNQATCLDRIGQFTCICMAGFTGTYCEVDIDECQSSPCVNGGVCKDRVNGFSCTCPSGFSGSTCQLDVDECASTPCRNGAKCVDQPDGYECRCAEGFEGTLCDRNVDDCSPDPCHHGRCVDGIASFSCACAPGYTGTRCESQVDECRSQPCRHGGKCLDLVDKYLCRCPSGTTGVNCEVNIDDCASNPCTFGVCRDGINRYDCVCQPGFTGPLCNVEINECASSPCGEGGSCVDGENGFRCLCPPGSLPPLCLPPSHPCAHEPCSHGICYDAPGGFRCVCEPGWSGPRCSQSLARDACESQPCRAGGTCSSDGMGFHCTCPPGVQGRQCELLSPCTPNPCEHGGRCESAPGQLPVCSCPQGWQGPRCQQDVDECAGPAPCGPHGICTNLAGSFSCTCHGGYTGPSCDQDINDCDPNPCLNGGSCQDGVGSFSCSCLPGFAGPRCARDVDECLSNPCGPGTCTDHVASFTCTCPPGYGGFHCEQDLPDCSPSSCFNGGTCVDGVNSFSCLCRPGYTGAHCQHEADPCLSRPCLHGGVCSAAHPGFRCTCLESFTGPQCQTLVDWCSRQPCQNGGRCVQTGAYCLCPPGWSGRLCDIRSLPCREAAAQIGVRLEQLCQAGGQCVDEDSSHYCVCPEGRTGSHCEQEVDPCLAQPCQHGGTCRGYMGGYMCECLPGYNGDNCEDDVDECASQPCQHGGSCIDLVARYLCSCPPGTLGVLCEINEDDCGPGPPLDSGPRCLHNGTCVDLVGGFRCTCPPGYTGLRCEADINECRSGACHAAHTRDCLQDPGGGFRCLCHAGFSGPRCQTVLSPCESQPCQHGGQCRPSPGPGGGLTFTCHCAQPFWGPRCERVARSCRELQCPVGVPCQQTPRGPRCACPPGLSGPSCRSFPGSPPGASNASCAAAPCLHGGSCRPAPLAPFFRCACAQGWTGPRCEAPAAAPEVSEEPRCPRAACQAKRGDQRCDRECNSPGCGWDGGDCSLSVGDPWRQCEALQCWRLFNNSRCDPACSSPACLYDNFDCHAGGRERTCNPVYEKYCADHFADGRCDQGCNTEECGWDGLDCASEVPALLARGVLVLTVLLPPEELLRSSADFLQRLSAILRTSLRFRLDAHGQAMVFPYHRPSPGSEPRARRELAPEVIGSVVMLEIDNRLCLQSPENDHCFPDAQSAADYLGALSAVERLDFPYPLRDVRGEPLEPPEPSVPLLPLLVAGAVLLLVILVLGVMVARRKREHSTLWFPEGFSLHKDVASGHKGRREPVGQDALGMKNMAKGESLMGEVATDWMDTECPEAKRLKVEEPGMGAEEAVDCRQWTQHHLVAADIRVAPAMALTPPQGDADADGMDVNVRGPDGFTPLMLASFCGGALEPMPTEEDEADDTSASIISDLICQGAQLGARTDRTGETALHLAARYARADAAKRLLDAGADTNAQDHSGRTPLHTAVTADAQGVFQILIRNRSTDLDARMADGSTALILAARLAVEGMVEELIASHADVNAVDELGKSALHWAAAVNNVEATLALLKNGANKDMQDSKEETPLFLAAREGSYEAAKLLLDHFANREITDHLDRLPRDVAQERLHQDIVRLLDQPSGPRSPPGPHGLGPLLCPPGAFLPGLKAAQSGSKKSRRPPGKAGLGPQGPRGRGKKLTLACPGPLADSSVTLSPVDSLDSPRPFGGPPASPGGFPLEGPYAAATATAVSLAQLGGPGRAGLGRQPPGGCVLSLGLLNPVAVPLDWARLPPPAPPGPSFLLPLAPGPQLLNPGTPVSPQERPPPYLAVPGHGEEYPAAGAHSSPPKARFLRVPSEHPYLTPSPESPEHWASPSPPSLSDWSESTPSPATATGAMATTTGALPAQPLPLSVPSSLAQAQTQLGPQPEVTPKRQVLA
Sequence of Dickkopf-related protein 1 (Homo sapiens) (O94907 whole entry, looked up): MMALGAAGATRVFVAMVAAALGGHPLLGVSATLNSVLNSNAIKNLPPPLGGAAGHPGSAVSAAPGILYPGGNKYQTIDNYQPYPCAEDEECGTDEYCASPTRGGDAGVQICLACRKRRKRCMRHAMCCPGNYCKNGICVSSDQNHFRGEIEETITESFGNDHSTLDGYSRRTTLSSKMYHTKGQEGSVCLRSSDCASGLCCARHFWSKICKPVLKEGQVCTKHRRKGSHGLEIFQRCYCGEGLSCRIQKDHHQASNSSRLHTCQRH
Sequence of Torsin-1A-interacting protein 2 (Homo sapiens) (Q8NFQ8 whole entry, looked up): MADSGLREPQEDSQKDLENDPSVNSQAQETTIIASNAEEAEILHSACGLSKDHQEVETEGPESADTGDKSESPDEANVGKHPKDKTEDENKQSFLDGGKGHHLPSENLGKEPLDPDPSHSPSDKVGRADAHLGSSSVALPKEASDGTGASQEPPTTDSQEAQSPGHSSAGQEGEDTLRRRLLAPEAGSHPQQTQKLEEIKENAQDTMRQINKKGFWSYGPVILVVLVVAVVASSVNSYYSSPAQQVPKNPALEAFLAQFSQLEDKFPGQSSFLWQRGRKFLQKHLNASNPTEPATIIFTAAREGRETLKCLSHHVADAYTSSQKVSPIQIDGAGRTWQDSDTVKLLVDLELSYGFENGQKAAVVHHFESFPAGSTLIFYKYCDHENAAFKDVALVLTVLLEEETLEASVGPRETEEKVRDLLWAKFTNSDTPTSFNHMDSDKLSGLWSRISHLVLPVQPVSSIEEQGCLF

For `[N-]=[N+]=NCc1ccccc1[C@H]1OC(c2ccc(OCCCO)cc2)=N[C@@]1(CCS(=O)(=O)c1ccccc1)C(N)=O`, the composite z-score was 1.47 in assay [1]; 3.36 in assay [5]; 0.074 in assay [7]; 0.086 in assay [8]; 0.861 in [9]; 0.0929 in assay [10]. The composite z-score is 1.37 in [11]; 0.605 in assay [12]; 1.07 in assay [13]; 1.5 in assay [15]; 1.1 in assay [16]; -0.216 in assay [17]. Also, the figures for the composite z-score in assay [18], in assay [19] and in assay [20] were 0.441, -0.0333 and 1.29, respectively. Also, the z-score in assay [2] is 0.0249 (inactive); in assay [3], -0.131 (inactive); in assay [4] it was -0.595 (inactive); in [6], -0.199 (inactive); in assay [14] it was -0.503 (inactive).

Turning to `COc1ccc([Si](C)(C)[C@H]2[C@H](CCn3cc(CCO)nn3)O[C@@]3(C(=O)N(Cc4ccc(N5C(=O)c6cccc7cccc5c67)cc4)c4ccccc43)[C@@H]2C)cc1`, the composite z-score in [1] is 1.55; in assay [5] it was 1.86; in assay [7], -0.0895; in assay [8], 1.41; in [9], 1.09; in [10], -0.0371. The composite z-score in assay [11] was 0.96; in assay [12] it was -0.145; in [13] it was -0.564; in assay [15], 0.916; in [16], 0.682; in assay [17], 0.567. In addition, the composite z-score in assay [18] is 1.3; in assay [19], 0.652; in [20] it was 0.281. In addition, the z-score in [2] was -0.246 (inactive); in [3], 0.983 (inactive); in [4], 6.07 (inactive); in assay [6] it was 2.76 (inactive); in [14] it was -2.8 (inactive).

With `NC(=O)N1C(=O)C2C(C1=O)C1C=C(c3ccc(CO)cc3)C2C(C2CC2)N1Cc1sc2ccccc2c1Cl` (stereo not given), the composite z-score in [1] was 1.54; in [5] it was 2.68; in assay [7], 0.0139; in assay [8], 0.695; in assay [9], 1.06; in [10], -0.0271. Moreover, the composite z-score in assay [11] was 0.834; in [12] it was -0.0675; in assay [13], 0.102; in [15], 1.25; in [16] it was 1.12; in assay [17], 0.553. Further, the composite z-score in [18] was 1.21; in assay [19] it was 0.307; in assay [20], -0.115. In addition, the z-score in assay [2] was 2.22 (inactive); in [3] it was -2.31 (inactive); in assay [4], 0.266 (inactive); in assay [6] it was 1.34 (inactive); in assay [14] it was -0.72 (inactive).

Regarding `CON(C)C(=O)C=C1C[C@@H](c2cccc(Cl)c2)O[C@@H](c2cccc(Cl)c2)O1`, the composite z-score in assay [1] was 0.945; in assay [5], 0.989; in assay [7], -0.0309; in assay [8], 0.407; in [9], 0.121; in assay [10], -0.0769. Besides, the composite z-score was 1 in assay [11]; 0.0204 in [12]; -0.126 in [13]; -0.148 in [15]; 0.846 in assay [16]; -0.185 in [17]. Also, the composite z-score worked out at 0.243 in assay [18], 0.484 in assay [19] and 0.9 in assay [20]. For the same molecule, the z-score was 0.37 (inactive) in [2]; -0.873 (inactive) in assay [3]; 6.28 (inactive) in [4]; -0.168 (inactive) in assay [6]; -1.16 (inactive) in assay [14].

On to `COC(=O)C1(Cc2ccccc2)C=C2C(=C(c3ccccc3)C(=O)C2C)CN1` (stereo not given), for which the composite z-score in assay [1] was -1.24; in assay [5], 1.29; in [7], 1.32; in [8], -1.58; in [9], 0.885; in assay [10], 1.29. Moreover, the composite z-score in assay [11] is -0.208; in assay [12] it was 1.88; in assay [13], 1.39; in assay [15], 1.03; in assay [16], -0.731; in assay [17], -0.544. The values for the composite z-score in assay [18], in assay [19] and in [20] were -0.147, -0.89 and 1.69, respectively. For the same molecule, the z-score is -0.175 (inactive) in assay [2]; -0.183 (inactive) in assay [3]; 0.269 (inactive) in assay [4]; -0.749 (inactive) in [6]; 0.388 (inactive) in assay [14].

The values above are taken from PubChem BioAssay.
